Reference: PubChem BioAssay (NCI)
About 83,000 compounds went through this panel and 20% of them were active in at least one assay; those are over-represented in the sample as a whole.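 Activity criterion: percent growth below 10, measured after cells in 96-well plates were exposed to a single compound concentration for 48 hours.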 Activity calls are given as the source filed them.

Experiments:
Test in all cases: NCI-60 one-dose screen, 48 h (100 = growth as untreated, 0 = no growth, -100 = all killed)
Conditions in all cases: 10 µM unless noted
SK-MEL-2 melanoma = system: SK-MEL-2 melanoma
EKVX NSCLC = system: EKVX NSCLC
SN12C renal = system: SN12C renal
UO-31 renal = system: UO-31 renal
TK-10 renal = system: TK-10 renal
ACHN renal = system: ACHN renal
CAKI-1 renal = system: CAKI-1 renal
CCRF-CEM leukemia = system: CCRF-CEM leukemia
MOLT-4 leukemia = system: MOLT-4 leukemia
A498 renal = system: A498 renal

Measured: growth

COc1ccc2[nH]c(=O)c(CNc3ccc(Nc4nccc(-c5ccc(Cl)cc5)n4)cc3)cc2c1
inactive: SK-MEL-2 melanoma 87% | EKVX NSCLC 94% | SN12C renal 87.1% | UO-31 renal 64% | TK-10 renal 102% | ACHN renal 90.1% | CAKI-1 renal 97.6% | CCRF-CEM leukemia 75.7% | MOLT-4 leukemia 48.4%

CC(=O)O[C@H]1CC[C@@]2(C)C(=CC[C@@H]3[C@@H]2CC[C@]2(C)C(c4cccnc4)=CC[C@@H]32)C1
inactive: SK-MEL-2 melanoma 23.6% | EKVX NSCLC 49.5% | SN12C renal 96.7% | UO-31 renal 33.5% | TK-10 renal 90.8% | ACHN renal 44.7% | A498 renal 91.5% | CCRF-CEM leukemia 48.3% | MOLT-4 leukemia 46%

N#Cc1c(-c2ccccc2)cc(-c2ccccc2)n(CCCCC(=O)O)c1=O
inactive: SK-MEL-2 melanoma 96.6% | EKVX NSCLC 89.4% | SN12C renal 96.8% | UO-31 renal 86% | TK-10 renal 99.9% | ACHN renal 100% | CAKI-1 renal 86.8% | CCRF-CEM leukemia 87.7% | MOLT-4 leukemia 107%

Clc1ccc2[nH]cc(-c3cncn3CCc3ccccc3)c2c1
inactive: SK-MEL-2 melanoma 52.5% | EKVX NSCLC 34.4% | SN12C renal 57.2% | UO-31 renal 42.2% | TK-10 renal 42.8% | ACHN renal 66% | CAKI-1 renal 39% | CCRF-CEM leukemia 54.1% | MOLT-4 leukemia 51%

N#Cc1c(-c2ccccc2)cc(-c2ccccc2)n(CCC(=O)O)c1=O
inactive: EKVX NSCLC 76.8% | SN12C renal 69.1% | UO-31 renal 63.1% | TK-10 renal 75.6% | ACHN renal 67.1% | CAKI-1 renal 46.4% | CCRF-CEM leukemia 54.9% | MOLT-4 leukemia 49.4%
active: SK-MEL-2 melanoma 9.85%

Nc1nc(Nc2ccccc2SSc2ccccc2Nc2nc(N)nc(-c3cccc(Cl)c3)n2)nc(-c2cccc(Cl)c2)n1
inactive: SK-MEL-2 melanoma 105% | EKVX NSCLC 90.5% | SN12C renal 62.1% | UO-31 renal 83.9% | TK-10 renal 154% | ACHN renal 88.8% | CAKI-1 renal 75.5% | CCRF-CEM leukemia 68.1% | MOLT-4 leukemia 80.4%

O=C(N/N=C/c1cccc(O)c1)c1ccc(C(F)(F)F)nc1Nc1cccc(C(F)(F)F)c1
inactive: SK-MEL-2 melanoma 12.9% | TK-10 renal 15.6%
active: EKVX NSCLC 5.06% | SN12C renal 7.08% | UO-31 renal -9.68% | ACHN renal -6.85% | CAKI-1 renal -22% | CCRF-CEM leukemia -38.3% | MOLT-4 leukemia -20.5%

Cc1cc(C)c(C(=O)c2cccs2)c(C)c1
inactive: SK-MEL-2 melanoma 100% | EKVX NSCLC 117% | SN12C renal 94% | UO-31 renal 67.8% | TK-10 renal 96.2% | ACHN renal 108% | CAKI-1 renal 95.2% | CCRF-CEM leukemia 97.9% | MOLT-4 leukemia 104%

COc1ccc2c(c1)[n+](=O)c(/C=C/C(=O)c1cc(OC)c(OC)c(OC)c1)c(C)n2[O-]
active: CCRF-CEM leukemia -25.9% | MOLT-4 leukemia 0.943%
inactive: SK-MEL-2 melanoma 56% | EKVX NSCLC 71.3% | SN12C renal 40.5% | UO-31 renal 49.1% | TK-10 renal 62.9% | ACHN renal 47.7% | A498 renal 99.3%

COC(=O)Nc1ccc2ccc3c(NC(=O)OC)ccc4ccc1c2c43 (tested in a mixture with another compound)
inactive: SK-MEL-2 melanoma 52.8% | EKVX NSCLC 68.1% | SN12C renal 68.4% | UO-31 renal 42.1% | TK-10 renal 85.9% | ACHN renal 59% | CAKI-1 renal 50.7% | CCRF-CEM leukemia 54.4% | MOLT-4 leukemia 35%

N#Cc1ccc(-c2csc(Nc3ccc4nc5n(c(=O)c4c3)CCC5)n2)cc1
inactive: SK-MEL-2 melanoma 95.4% | EKVX NSCLC 99% | SN12C renal 104% | UO-31 renal 100% | TK-10 renal 110% | ACHN renal 108% | CAKI-1 renal 102% | CCRF-CEM leukemia 51.8% | MOLT-4 leukemia 92.8%

O=C(Nc1ccccc1)c1cc(-n2cnc([N+](=O)[O-])c2)cc(-n2cnc([N+](=O)[O-])c2)n1
inactive: SK-MEL-2 melanoma 103% | EKVX NSCLC 107% | SN12C renal 103% | UO-31 renal 92.3% | TK-10 renal 112% | ACHN renal 100% | A498 renal 114% | CCRF-CEM leukemia 89.3% | MOLT-4 leukemia 94.2%

COc1ccc2c(c1)c(CC(=O)[Se]C)c(C)n2C(=O)c1ccc(Cl)cc1
active: EKVX NSCLC -26.7% | SN12C renal -4.23% | TK-10 renal -58.4% | CAKI-1 renal -35.1% | MOLT-4 leukemia 6.33%
inactive: SK-MEL-2 melanoma 12.4% | UO-31 renal 14.7% | ACHN renal 10.4% | CCRF-CEM leukemia 13%

CC[C@@H](c1ccc(O)c(O)c1)[C@@H](CC)c1ccc(O)c(O)c1
inactive: SK-MEL-2 melanoma 93.6% | EKVX NSCLC 117% | SN12C renal 99.8% | TK-10 renal 97% | MOLT-4 leukemia 59.9%
active: UO-31 renal -1.68% | ACHN renal 9.03% | CAKI-1 renal 6.55% | CCRF-CEM leukemia 7.86%

CNNc1ncnc2c1cnn2-c1ccc(S(N)(=O)=O)cc1
inactive: SK-MEL-2 melanoma 98.3% | EKVX NSCLC 106% | SN12C renal 105% | UO-31 renal 94.3% | TK-10 renal 102% | ACHN renal 93% | A498 renal 112% | CCRF-CEM leukemia 81.6% | MOLT-4 leukemia 86.6%

Cc1ccc(-c2csc(N)n2)cc1
inactive: SK-MEL-2 melanoma 107% | EKVX NSCLC 104% | SN12C renal 96% | UO-31 renal 88.6% | TK-10 renal 97.2% | ACHN renal 97.7% | CAKI-1 renal 99.2% | CCRF-CEM leukemia 92% | MOLT-4 leukemia 90.3%

N#Cc1c(-c2ccccc2)cc(-c2ccccc2)n(CCCCCCC(=O)O)c1=O
inactive: SK-MEL-2 melanoma 88.8% | EKVX NSCLC 92.5% | SN12C renal 99.2% | UO-31 renal 82.7% | TK-10 renal 105% | ACHN renal 98.8% | CAKI-1 renal 97.7% | CCRF-CEM leukemia 106% | MOLT-4 leukemia 98.4%

Clc1ccc2c(c1)C(Br)c1cc(Cl)cc(Cl)c1-2 (centres undefined)
inactive: SK-MEL-2 melanoma 95.5% | EKVX NSCLC 46.2% | SN12C renal 27.5% | UO-31 renal 76.6% | TK-10 renal 118% | ACHN renal 99.1% | A498 renal 120%
active: CCRF-CEM leukemia -37.8% | MOLT-4 leukemia -20.2%

CC1c2ccccc2-c2ccccc2N1C (centres undefined)
inactive: SK-MEL-2 melanoma 101% | EKVX NSCLC 124% | SN12C renal 89.6% | UO-31 renal 70.7% | TK-10 renal 94.3% | ACHN renal 103% | CAKI-1 renal 95.7% | CCRF-CEM leukemia 101% | MOLT-4 leukemia 103%

Oc1ccccc1/C=N/N1CCCCCC1
inactive: SK-MEL-2 melanoma 103% | EKVX NSCLC 115% | SN12C renal 93.6% | UO-31 renal 83.1% | TK-10 renal 103% | ACHN renal 105% | CCRF-CEM leukemia 76% | MOLT-4 leukemia 95.1%

Clc1ccc2nc(CI)c(CI)nc2c1
inactive: SK-MEL-2 melanoma 82.5% | EKVX NSCLC 90.1% | SN12C renal 59.4% | TK-10 renal 88.3% | ACHN renal 87.7% | A498 renal 118%
active: UO-31 renal -31.8% | CCRF-CEM leukemia 4.15% | MOLT-4 leukemia -27.4%

COc1cccc(/C=N\NC(=O)c2ccncc2)c1O
inactive: SK-MEL-2 melanoma 43.8% | EKVX NSCLC 78.8% | SN12C renal 62.8% | UO-31 renal 29% | TK-10 renal 41.1% | ACHN renal 31.2% | CAKI-1 renal 13.2% | CCRF-CEM leukemia 11% | MOLT-4 leukemia 13.9%

COc1ccc(/C=C/C(=O)c2cccc(NS(C)(=O)=O)c2)cc1
inactive: SK-MEL-2 melanoma 114% | EKVX NSCLC 94.6% | SN12C renal 82.8% | UO-31 renal 48.6% | TK-10 renal 92.2% | ACHN renal 93.4% | A498 renal 101% | MOLT-4 leukemia 40.8%
active: CCRF-CEM leukemia 1.69%

O=C1C2C(C(=O)N1CC[Se][Se]CCN1C(=O)C3C(C1=O)[C@H]1C=C[C@@H]3C1)[C@H]1C=C[C@@H]2C1 (some centres undefined)
active: SK-MEL-2 melanoma -53.3% | EKVX NSCLC -56% | SN12C renal 3.39% | UO-31 renal -84.4% | TK-10 renal -70.2% | ACHN renal -52.2% | CAKI-1 renal -87.7% | CCRF-CEM leukemia 2.3% | MOLT-4 leukemia 1.28%

O=C(Nc1nc(-c2ccc(Cl)cc2)cs1)c1cc(-c2ccc(Br)cc2)nc2ccc(Cl)cc12
inactive: SK-MEL-2 melanoma 22.8% | EKVX NSCLC 77.3% | SN12C renal 35.8% | UO-31 renal 34.7% | TK-10 renal 130% | ACHN renal 63.6% | CAKI-1 renal 81.4% | CCRF-CEM leukemia 39.2% | MOLT-4 leukemia 18.5%

O=C1NC(=O)/C(=C/c2ccc(Cl)cc2Cl)N1
inactive: SK-MEL-2 melanoma 103% | EKVX NSCLC 77.4% | SN12C renal 107% | UO-31 renal 80.7% | TK-10 renal 110% | ACHN renal 109% | CAKI-1 renal 102% | CCRF-CEM leukemia 92.3% | MOLT-4 leukemia 94.5%

C[C@]12CC[C@H](O)CC1=CC[C@@H]1[C@@H]2CC[C@]2(C)C(c3cccnc3)=CC[C@@H]12
inactive: SK-MEL-2 melanoma 27.6% | EKVX NSCLC 38.8% | SN12C renal 91% | UO-31 renal 36.9% | TK-10 renal 93.6% | ACHN renal 61% | A498 renal 64.4% | CCRF-CEM leukemia 51.3% | MOLT-4 leukemia 34.1%

N#Cc1c(-c2ccccc2)cc(-c2ccccc2)n(CC(=O)O)c1=O
inactive: SK-MEL-2 melanoma 28% | EKVX NSCLC 81.4% | SN12C renal 70% | UO-31 renal 68.9% | TK-10 renal 84.2% | ACHN renal 76.1% | CAKI-1 renal 47.3% | CCRF-CEM leukemia 56.3% | MOLT-4 leukemia 63.8%

COc1ccc2nc(NC(=O)CN3CCn4c(nnc4C(F)(F)F)C3)sc2c1
inactive: SK-MEL-2 melanoma 106% | EKVX NSCLC 73.1% | SN12C renal 92.2% | UO-31 renal 80.6% | TK-10 renal 97.5% | ACHN renal 90.7% | CAKI-1 renal 77.7% | CCRF-CEM leukemia 86.5% | MOLT-4 leukemia 95.8%

O=C(Nc1ccccc1)P(=O)(O)c1ccccc1
inactive: SK-MEL-2 melanoma 118% | EKVX NSCLC 113% | SN12C renal 92.1% | UO-31 renal 76.9% | TK-10 renal 107% | ACHN renal 93.9% | CAKI-1 renal 117% | CCRF-CEM leukemia 120% | MOLT-4 leukemia 95%
